For test [1], the system named is Zika virus NS2B-NS3 protease (linked construct). Kind of test: Primary screen NINDS Rhodamine qHTS for Zika virus inhibitors (AID 1347160). Note: nearly all actives have a fitted effect of over 55% in size. The gist of the method:
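Aprotinin served as in-plate control. Conditions: 25 nM linked NS2B-NS3, pH 8.0 Tris buffer, titrated compounds, 15 min preincubation and 15 min reaction with 1.5 microM Rhod110 substrate at room temperature.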

For test [2], the target named is Calcium and integrin-binding protein 1 (Homo sapiens) (UniProt Q99828). Kind of test: Primary qHTS for Identification of Calcium Integrin Binding Protein 1 (CIB1) Competitor (AID 1508620).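 Note: GST tagged CIB1 binding a fluorescein labelled alphaIIb integrin peptide tracer; top concentration of the series differs between compounds.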 In outline: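 CIB1-GST (1 uM final) and compound incubated 15 min at room temperature before adding FITC-alphaIIb peptide tracer (100 nM final). Competition for binding read by fluorescence polarization (ex 480, em 540) after another 15 min at room temperature.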
(In qHTS, concentration-response curves come from the screen itself.)

A short description of test [3]: Primary qHTS for inhibitors of nuclear receptor binding SET domain protein 2 (NSD2) in an isogenic RCH-ACV NSD2 p.E1099K mutant (9B) (AID 1645876). Note: potency is the fitted concentration of half-maximal effect; nearly all actives have a fitted effect of over 70% in size.
Test [4] can be described thus: Primary qHTS for inhibitors of nuclear receptor binding SET domain protein 2 (NSD2) in an RCH-ACV wild type WT cells (2C) (AID 1645877). Note: potency is the fitted concentration of half-maximal effect; nearly all actives have a fitted effect of over 70% in size.
In test [5] the target is Glutathione peroxidase 1 (Homo sapiens) (UniProt P07203). The test is described as follows: Primary qHTS Assay for Inhibitors of Recombinant Selenoprotein Glutathione Peroxidase 1 (GPX1) (AID 1845191). Note: nearly all actives have a fitted effect of over 65% in size. In outline: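 NADPH consumption tracked by fluorescence at 340/450 nm between t=0 and t=15 min, room temperature. Final mix: 10 nM GPX1, 100 nM glutathione reductase, 1 mM GSH, 0.5 mM NADPH, 0.5 mM cumene hydroperoxide, 0.01% BSA; 30 min compound–enzyme preincubation.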

For test [6], the target named is Phospholipid hydroperoxide glutathione peroxidase GPX4 (Homo sapiens) (UniProt P36969). The test is described as follows: Primary qHTS Assay for Inhibitors of Recombinant Selenoprotein Glutathione Peroxidase 4 (GPX4) (AID 1845192). Note: nearly all actives have a fitted effect of over 65% in size. Conditions: outcome: dose series up to 50 µM unless noted. The gist of the method:
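NADPH consumption followed by fluorescence at 340/450 nm, t=0 and after 15 min at room temperature. Reaction started with cumene hydroperoxide (0.5 mM final) after 30 min compound–GPX4 preincubation; final 200 nM GPX4, 100 nM GR, 1 mM GSH, 0.5 mM NADPH.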

Test [7] deals with Luciferin 4-monooxygenase (Photinus pyralis) (UniProt P08659). Kind of test: Primary firefly luciferase (FLuc) qHTS assay for identification of artifact compounds. (AID 1845220). Note: nearly all actives have a fitted effect of over 60% in size. The gist of the method:
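FLuc 10 nM; luciferin 10 uM; ATP 10 uM; Tris-acetate pH 7.6, Mg-acetate 10 mM; 15 min RT preincubation; 5 min reaction; luminescence.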

Test [8] is described as follows: Primary fluorescence-based thiol-reactive (MSTI) qHTS assay for identification of artifact compounds. (AID 1845221).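 Note: thiol-reactive compounds lower the probe fluorescence signal; nearly all actives have a fitted effect of over 65% in size.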 In outline:
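A multi-concentration qHTS design tested compounds against 4 uM MSTI, pH 7.4 phosphate-buffered saline. Plates were protected from light for 1 h at room temperature before imaging fluorescence.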

For test [9], the system named is Nanoluciferase (engineered Oplophorus gracilirostris luciferase). The test is described as follows: Primary Nanoluciferase (NLuc) qHTS assay for identification of artifact compounds. (AID 1845222).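 Note: NLuc secreted into diluted conditioned medium of S16 cells.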 In outline: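 NLuc from S16 cell medium (1:55) plus test compounds, 15 min, room temperature. Luminescence after Nano-Glo (1:100) addition, 5 min.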
Test [10] has as its system C33A. Kind of test: Primary qHTS to identify gynecologic anti-cancer compounds using libraries of approved drugs and bioactive compounds (AID 1345084). Note: nearly all actives have a fitted effect of over 55% in size. As to conditions: Gynecologic cancer cell panel viability, ATPlite luminescence, 48 h; series mostly up to 57.5 µM. The gist of the method: (§1)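 ATP-based viability (ATPlite), 1,000 cells/well, 16 h pre-incubation, 48 h compound at 37 C, 5% CO2, 15 min RT before read.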

Test [11] has as its system CASKI. The description is as above. Conditions: Gynecologic cancer cell panel viability, ATPlite luminescence, 48 h; series mostly up to 57.5 µM. In outline: as §1
Background: In ATP-based viability assays light output follows the ATP content of the culture.

In test [12] the test system is Es-2. The description is as above. As to conditions: Gynecologic cancer cell panel viability, ATPlite luminescence, 48 h; series mostly up to 57.5 µM. In outline: as §1
The subject of test [13] is HeLa. The description is as above. As to conditions: Gynecologic cancer cell panel viability, ATPlite luminescence, 48 h; series mostly up to 57.5 µM. In outline: as §1
Test [14] concerns Hek293T. Described as above. Conditions: Gynecologic cancer cell panel viability, ATPlite luminescence, 48 h, control line for the selectivity index; series mostly up to 57.5 µM. In outline:
as §1

Test [15] deals with JEG-3. Described as above. As to conditions: Gynecologic cancer cell panel viability, ATPlite luminescence, 48 h; series mostly up to 57.5 µM. The gist of the method: as §1
Test [16] concerns Tov-21-G. Described as above. Conditions: Gynecologic cancer cell panel viability, ATPlite luminescence, 48 h; series mostly up to 57.5 µM. In outline: as §1
Test [17] concerns Tov112D. Described as above. As to conditions: Gynecologic cancer cell panel viability, ATPlite luminescence, 48 h; series mostly up to 57.5 µM. In outline:
as §1

Test [18] can be described thus: Primary redox qHTS assay for identification of artifact compounds. (AID 1845223). The gist of the method: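 Redox-cycling detection via DTT (250 uM final) oxidation coupled to Amplex Red (25 uM)/HRP (250 mU/mL) in HBSS. 15 min preincubation plus 30 min after DTT, room temperature. Ex/Em 525/598 nm; 4-parameter Hill fit against DMSO and 10 uM DA3003.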
In test [19] the test system is OV90. Kind of test: Primary qHTS to identify gynecologic anti-cancer compounds using libraries of approved drugs and bioactive compounds (AID 1345084). Note: nearly all actives have a fitted effect of over 55% in size. Conditions: Gynecologic cancer cell panel viability, ATPlite luminescence, 48 h; series mostly up to 57.5 µM. In outline:
as §1

In test [20] the test system is PA-1. The test is described as above. Conditions: Gynecologic cancer cell panel viability, ATPlite luminescence, 48 h; series mostly up to 57.5 µM. In outline:
as §1

The source of these data is PubChem BioAssay (NCATS).

Where “and” joins values, the source holds several entries; their conditions need not be identical. Equal entries are not always repeated. Records with an inconclusive call do not appear. Calls of active or inactive are those of the source. Calls come from the whole dose curve; as a rule, active = well fitted curve in the direction sought with a large enough effect; inconclusive = small, poorly fitted or top-dose-only effect, or another doubt; inactive = no such curve, though single readings can be large; an effect the other way counts as inactive or inconclusive.

Sequence of Calcium and integrin-binding protein 1 (Homo sapiens) (Q99828 whole entry, looked up): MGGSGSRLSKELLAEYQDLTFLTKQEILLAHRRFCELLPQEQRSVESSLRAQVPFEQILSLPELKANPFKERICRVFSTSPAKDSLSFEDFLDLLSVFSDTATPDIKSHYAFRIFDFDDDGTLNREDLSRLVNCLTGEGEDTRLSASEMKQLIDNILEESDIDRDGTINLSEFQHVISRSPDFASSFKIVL
Sequence of Glutathione peroxidase 1 (Homo sapiens) (P07203 whole entry, looked up): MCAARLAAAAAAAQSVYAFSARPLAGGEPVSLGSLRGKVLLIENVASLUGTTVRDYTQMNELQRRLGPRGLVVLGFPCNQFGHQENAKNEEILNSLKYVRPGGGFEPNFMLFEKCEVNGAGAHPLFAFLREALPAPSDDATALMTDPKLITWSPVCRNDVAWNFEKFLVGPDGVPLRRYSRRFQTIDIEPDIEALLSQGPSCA
Sequence of Phospholipid hydroperoxide glutathione peroxidase GPX4 (Homo sapiens) (P36969 whole entry, looked up): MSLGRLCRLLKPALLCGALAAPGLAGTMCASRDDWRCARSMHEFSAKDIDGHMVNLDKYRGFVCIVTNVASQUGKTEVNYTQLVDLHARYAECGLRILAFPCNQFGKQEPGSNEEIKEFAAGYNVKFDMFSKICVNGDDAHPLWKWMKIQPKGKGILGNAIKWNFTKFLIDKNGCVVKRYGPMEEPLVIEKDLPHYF

In the case of `CNC(=O)c1cccc2cc(Oc3ccnc4cc(OCC5(N)CC5)c(OC)cc34)ccc12`, the Potency result in test [1], in test [5], in [6], in test [7], in test [8] and in test [9] was “inactive” throughout. The Potency entry in [10], in test [11], in [12], in test [13], in [14] and in test [15] was “inactive” throughout. In addition, the Potency result in test [16] and in test [17] was “inactive” throughout. The outcome in test [2] was inactive. Also, the Potency in test [3] was 14.8 µM (active) and 20.6 µM (active); in test [4], 10.5 µM (active) and 23.1 µM (active).

With `O=C1c2c(O[C@@H]3O[C@H](CO)[C@@H](O)[C@H](O)[C@H]3O)cc(O)cc2OC1(O)Cc1ccc(O)cc1` (stereo not given in full), the Potency entry in test [1], in [5], in [6], in [7], in [9] and in [18] was “inactive” in each case. For the same compound, the Potency entry in [12], in [13], in test [15], in test [19], in [20] and in [16] was “inactive” each time. Besides, in [2], the result was inactive. Also, the Potency was 7.96 µM (active) in test [3] and 4.47 µM (active) in test [4].

`COc1ccc(Cl)cc1[C@@]1(F)C(=O)Nc2cc(C(F)(F)F)ccc21`: the Potency result in test [1], in test [6], in [7], in test [8], in test [9] and in [10] was “inactive” throughout. Besides, the Potency entry in test [11], in test [12], in test [15], in [19] and in test [16] was “inactive” in each case. The result in test [2] was inactive. Also, the Potency is 7.28 µM (active) in test [3] and 5.78 µM (active) in [4].

For the compound `C=C1CC[C@@H]2[C@](C)(CO)[C@H](O)CC[C@@]2(C)[C@@H]1C/C=C1/C(=O)OC[C@@H]1O`, in test [2], the result was inactive. Further, the Potency result in test [6], in test [7], in test [8], in [9], in [18] and in test [12] was “inactive” in each case. Moreover, the Potency entry in [13], in [15] and in test [19] was “inactive” throughout.

On to `C=C(C)C(=O)OC1[C@@H]2C(=C)C(=O)O[C@@H]2C[C@@H](C)[C@@H]2C=CC(=O)[C@@]12C` (stereo not given in full), for which the Potency result in test [1], in test [5], in [6], in test [7], in test [8] and in test [9] was “inactive” throughout. Moreover, the Potency entry in [18], in test [10], in test [11], in [12], in test [13] and in test [15] was “inactive” each time. Also, the Potency result in test [19] and in test [17] was “inactive” each time. The outcome in test [2] was inactive.

Consider `Cn1cc(-c2cnc3ccc4ccc(CS(=O)(=O)NCc5ccccn5)cc4c(=O)c3c2)cn1`, for which the Potency entry in test [1], in test [5], in test [6], in [7], in [8] and in test [9] was “inactive” in each case. For the same compound, the Potency entry in [18], in test [10], in [11], in test [12], in test [13] and in test [14] was “inactive” throughout. The Potency result in test [15], in [19], in [20] and in test [16] was “inactive” each time. Moreover, the Potency in test [3] was 20.9 µM (active); in test [4], 23 µM (active).

For the compound `CC(=O)c1c(OCCN2CCCCC2)c(OCCC(C)c2ccc(F)cc2)c2oc(C)nc2c1C` (stereo not given), the Potency result in [1], in [5], in [6], in test [7], in test [8] and in test [9] was “inactive” in each case. The Potency entry in test [18], in [10], in [11], in test [12], in [13] and in [15] was “inactive” in each case. Moreover, the Potency result in test [19], in test [16] and in test [17] was “inactive” in each case. Also, the outcome in test [2] was inactive.
